The entries come from a sample that favours hits as a whole.
IL-1B inflam inh: inhibitors of inflammasome signaling (IL-1 beta secretion) | THP-1 LPS/ATP IL-1B secretion, AlphaLISA, 16 h; hits give low values | 360,000 compounds, 4.7% hits | activity change, % at 57.5 µM | AID 743279; in the data active = activity change below about -50%; inconclusive = mostly about -30% to -49%
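Secreted IL-1B measured by AlphaLISA bead assay after 16 h compound exposure of THP-1 cells; compounds (final up to 57.5 uM) added 1 h before LPS (250 ng/mL) and ATP (1.25 mM) stimulation; lower signal means less secretion.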
ALOX12 inh: ALOX12 (human) lipoxygenase inhibition. 580,000 compounds, 1.1% hits. purified 12hLO, xylenol orange hydroperoxide absorbance. AID 1671190. P18054. Potency, µM (highest dose often 108 µM), for the others: top-dose activity change, negative = inhibition, actives largely listed as inhibitors; note: potency is the fitted concentration of half-maximal effect
Target sequence (P18054 whole entry, looked up): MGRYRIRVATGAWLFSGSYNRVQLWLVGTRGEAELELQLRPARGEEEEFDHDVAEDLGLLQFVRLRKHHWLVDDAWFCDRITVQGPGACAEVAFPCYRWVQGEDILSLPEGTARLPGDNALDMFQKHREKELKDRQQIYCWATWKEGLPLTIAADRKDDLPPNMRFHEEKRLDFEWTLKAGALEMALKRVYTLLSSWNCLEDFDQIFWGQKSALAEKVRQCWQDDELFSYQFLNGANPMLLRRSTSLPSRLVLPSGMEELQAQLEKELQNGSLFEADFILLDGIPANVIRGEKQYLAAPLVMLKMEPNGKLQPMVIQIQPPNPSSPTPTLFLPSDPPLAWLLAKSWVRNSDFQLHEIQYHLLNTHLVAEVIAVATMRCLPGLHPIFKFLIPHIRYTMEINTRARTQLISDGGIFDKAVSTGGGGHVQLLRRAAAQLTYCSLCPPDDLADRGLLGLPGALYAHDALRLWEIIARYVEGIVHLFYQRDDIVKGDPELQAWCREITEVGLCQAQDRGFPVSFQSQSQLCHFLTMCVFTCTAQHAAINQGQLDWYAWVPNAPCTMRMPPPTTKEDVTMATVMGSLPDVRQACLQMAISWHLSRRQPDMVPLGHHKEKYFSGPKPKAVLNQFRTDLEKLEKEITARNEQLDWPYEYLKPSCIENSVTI
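Purified human 12hLO (150 nM final) in 25 mM Hepes, 0.01% Triton X-100, pH 7.0 was preincubated 15 min at room temperature with compound. Then 40 uM arachidonic acid was added, 30 min. Hydroperoxide was read by Fe-XO absorbance ratio 573/405 nm.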
HT1080-NT tox: kills 2HG-producing HT-1080-NT fibrosarcoma cells; HT-1080-NT fibrosarcoma viability, CellTiter-Glo ATP luminescence, 48 h; Potency, µM (titrated, usually from 46.1 µM), inactives show top-dose activity, negative = less viability, hits mostly cytotoxic; 360,000 compounds, 1.6% hits; AID 686970;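 note: NT is the 2HG producing partner of a matched IDH1 knockdown line; potency is the fitted concentration of half-maximal effect; 0% = DMSO-treated cells and -100% = media-only wells without cells; nearly all actives have a fitted effect of over 55% in size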
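Read-out is CellTiter-Glo luminescence after 10 minutes at room temperature, following 48 hours' compound treatment of HT-1080-NT cells (750 cells/well, RPMI, 5% FBS, 37 degrees C).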
DT40 TDP1 no CPT: qHTS for Inhibitors of human tyrosyl-DNA phosphodiesterase 1 (TDP1): qHTS in cells in absence of CPT; DT40 Tdp1-/- hTDP1 cells, no CPT, ATP luminescence, 48 h; Potency, µM (series often up to 46.2 µM), without a hit: top-dose activity change, negative = growth inhibition, actives largely listed as inhibitors; 420,000 compounds, 15% hits; note: potency is the fitted concentration of half-maximal effect; nearly all actives have a fitted effect of over 55% in size
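Growth of hTDP1-complemented DT40 Tdp1-knockout cells is measured by ATP luminescence after at least 48 hr compound exposure at 37 °C, with DMSO substituting for the 20 nM CPT used in the parallel screen.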
HT1080 IDH1KD tx: toxicity to HT-1080 IDH1 knockdown cells (counter line) | Potency, µM (series often up to 46.1 µM), inactives show top-dose activity, negative = toxicity, hits mostly cytotoxic | HT-1080 IDH1 knockdown viability, ATP luminescence, 48 h | 360,000 compounds, 2% hits;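 note: potency is the fitted concentration of half-maximal effect; 0% = DMSO wells and -100% = cell-free medium wells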
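Viability of IDH1-knockdown HT-1080 fibrosarcoma cells was assessed by CellTiter-Glo after 48 h at 37 °C with titrated compound; concentration-effect curves were classified by fit quality and response size.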
TDP1 cell CPT: growth inhibition of DT40 Tdp1-/-;hTDP1 cells with camptothecin (screen for TDP1 inhibitors). Potency, µM (highest dose often 46.2 µM), for the others: top-dose activity change, negative = growth inhibition, usual class: inhibitors. chicken DT40 Tdp1-/-;hTDP1 cells + 20 nM CPT, ATP luminescence, 48 h. 420,000 compounds, 12% hits. AID 686979; note: potency is the fitted concentration of half-maximal effect; nearly all actives have a fitted effect of over 55% in size
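Chicken DT40 Tdp1-/- cells stably complemented with human TDP1 were seeded at 400 cells/well in medium containing 20 nM camptothecin, exposed to pin-transferred compounds, and grown at 37 °C for at least 48 hr. Viability was read as ATP luminescence.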
The depositor's hits bear a star; ? = inconclusive; . = not tested or not shown; [ ] = another dose, or the depositor's remark. Unless noted, calls come from the whole dose curve; as a rule, active = well fitted curve in the direction sought with a large enough effect; inconclusive = small, poorly fitted or top-dose-only effect, or another doubt; inactive = no such curve, though single readings can be large; an effect the other way counts as inactive or inconclusive. Unless noted, % is set by controls: 0 for no effect and ±100 for the full control effect.

SMILES	IL-1B inflam inh	ALOX12 inh	HT1080-NT tox	DT40 TDP1 no CPT	HT1080 IDH1KD tx	TDP1 cell CPT
COc1ccc(CC(=O)N2CCC3(C2)C(=O)Nc2ccc(OC)cc23)c(Cl)c1 (configuration not stated)	.	-13.5%	.	.	.	.
Cc1oc2cc(OCC(=O)N3CCN(CCO)CC3)ccc2c(=O)c1Oc1ccccc1	.	-0.6%	.	.	.	.
COc1ccc(C(=O)N2Cc3cnnn3-c3ccccc3C2C#N)cc1 (configuration not stated)	-0.1	-4.0%	16.0%	-13.6%	12.0%	-11.6%
O=C(O)c1cn(Cc2ccc(F)cc2Cl)nn1	.	7.1%	.	.	.	.
COc1ccc(-c2cc3nc(C)c(CCC(=O)N4CCN(c5cc(C)ccc5C)CC4)c(C)n3n2)c(OC)c1	.	-9.6%	.	9.2µM*	.	8.2µM*
CN1Cc2cnnn2-c2ccccc2C1C#N (configuration not stated)	0.0	-19.5%	-11.2%	?	?	-20.8%
COc1ccc(CN2CCN(C(=O)COc3ccccc3)CC2)c(OC)c1	.	?	.	?	.	-25.2%
C1CC(NC2CCOCC2)CCN1	.	-9.6%	.	.	.	.
COc1ccc(C(=O)C2CCCN(CC3CCCCC3)C2)cc1OC (configuration not stated)	-11.2	?	1.3%	?	7.8%	?
O=C(NCCSc1c(-c2ccccc2)[nH]c2ccccc12)c1ccc(S(=O)(=O)N2CCOCC2)cc1	.	-2.5%	.	8.2µM*	.	5.8µM*
CCn1ccnc1CN1CCCC(C(=O)c2cc(Cl)ccc2OC)C1 (configuration not stated)	-75.2*	-2.5%	-1.6%	?	-2.6%	?
C=CCc1cc(C)ccc1OCCCC(C(=O)OCC)C(=O)OCC	1.1	9.1%	11.3%	?	16.7%	-26.2%
CCOC(=O)[C@]12Cc3cc(Cl)ccc3[C@H]1N(C1CCCCC1)C(=O)c1ccccc12	-113.7*	.	2.31µM*	2.31µM*	2.31µM*	2.31µM*
N/C(=N\N=C\c1ccccc1F)N[N+](=O)[O-]	.	-10.8%	.	.	.	.
C[C@@H]1CN([C@H](C)CO)C(=O)c2c(c3ccccc3n2C)-c2ccccc2CO[C@@H]1CN(C)Cc1ccc(O)cc1	?	-67.7%	-5.6%	14.6µM*	-4.6%	20.6µM*
CCCCS(=O)(=O)N1C[C@@H](c2ccc3c(c2)OCO3)[C@@H]2[C@H]1C1CCN2CC1	.	-10.6%	.	.	.	.
O=C1C[C@@H]2CCN(C3COC3)C[C@@H]2CCN1	.	0.1%[12.5 µM]	.	.	.	.
O=c1[nH]c(O)c(N=Nc2ccc(S(=O)(=O)N3CCOCC3)cc2)c(=O)[nH]1	-11.9	?	9.3%	-6.4%	23.6%	27.7%
O=C1CSC(c2ccc(F)cc2F)c2cn[nH]c2N1 (configuration not stated)	.	12.1%	.	.	.	.
COc1ccc(C(=O)C2CCCN(Cc3ccon3)C2)c(OC)c1 (configuration not stated)	13.1	2.3%	6.9%	?	8.3%	?
COc1ccc(-n2nnnc2C(c2ccnc3ccccc23)N2CCC(n3c(=O)[nH]c4ccccc43)CC2)cc1 (configuration not stated)	-28.8	?	?	?	?	?
COc1ccc(OC(=O)N(C)C[C@@H]2OCc3ccccc3-c3c(n(C)c4ccccc34)C(=O)N([C@H](C)CO)C[C@@H]2C)cc1	-11.3	-13.4%	-5.8%	23.1µM*	-8.4%	6.4%
CN(C)S(=O)(=O)c1ccc(C(=O)NCCSc2c(-c3ccccc3)[nH]c3ccccc23)cc1	.	-5.8%	.	6.51µM*	.	6.51µM*
CCOC(=O)[C@]12Cc3cc(Cl)ccc3[C@H]1N(Cc1ccccc1)C(=O)c1cc(OC)ccc12	-113.5*	?	14.6µM*	5.8µM*	13µM*	4.61µM*
COc1ccc(CN2Cc3cnnn3-c3ccccc3C2c2ccccc2)cc1 (configuration not stated)	5.5	-3.8%	?	16.4µM*	?	16.4µM*
SMILES	IL-1B inflam inh	ALOX12 inh	HT1080-NT tox	DT40 TDP1 no CPT	HT1080 IDH1KD tx	TDP1 cell CPT
CC(Cc1ccsc1)NCc1cn[nH]c1-c1ccc(F)cc1F (configuration not stated)	-54.4*	-1.6%	-15.0%	?	-20.8%	?
C[C@@H]1CN([C@H](C)CO)C(=O)c2c(c3ccccc3n2C)-c2ccccc2CO[C@H]1CN(C)Cc1ccc(-c2ccccc2)cc1	?	12.8%	20.6µM*	20.6µM*	16.4µM*	18.4µM*
COc1cc2c(cc1OC1CCCC1)NC(=O)C21CCN(C(=O)Cc2ccccc2)CC1	.	-0.5%[176 µM]	.	.	.	.
O=[N+]([O-])c1ccc(C[n+]2c(-c3ccccc3)cc(-c3ccccc3)cc2-c2ccccc2)cc1	?	-4.5%	-19.0%	2.31µM*	-14.4%	2.59µM*
N#CC1c2ccccc2-n2nncc2CN1C(=O)CCc1ccccc1 (configuration not stated)	-4.4	1.0%	3.9%	10.3µM*	1.5%	14.6µM*
O=C(NCc1ccccc1)[C@H]1CN2CCC1C[C@@H]2Cn1cc(C2(O)CCCCC2)nn1 (some centres not stated)	.	22.6%[176 µM]	.	.	.	.
Cc1ccccc1S(=O)(=O)N(C)C[C@@H]1OCc2ccccc2-c2c(n(C)c3ccccc23)C(=O)N([C@H](C)CO)C[C@@H]1C	-9.1	6.5%	-13.4%	20.6µM*	-23.0%	16.4µM*
c1ccc(SSc2ccccc2)cc1	-100.8*	33.3%	5.4%	11.6µM*	-17.9%	11.6µM*
CCCCN1C(=O)/C(=C\c2ccco2)C(=O)N(CCc2ccccc2)C1=O	-22.7	?	2.0%	-20.0%	7.4%	?
CN(C)C1(c2nnnn2CCOC(=O)Nc2ccc(Cl)cc2)CCCCC1	-28.5	396.8%	-10.7%	18.4µM*	-24.5%	?
CC/C=C/CC(=O)N[C@@H](c1ccccc1)[C@@H](O)C(=O)O[C@H]1C[C@@]2(O)[C@@H](OC(=O)c3ccccc3)C3[C@](C)(C(=O)[C@H](OC(C)=O)C(=C1C)C2(C)C)[C@@H](O)C[C@H]1OC[C@@]31OC(C)=O (some centres not stated)	15.0	-2.0%	0.0411µM*	0.184µM*	0.0052µM*	0.0206µM*
COc1ccc(Nc2cc(C)c3cc(NC(=O)c4ccccc4Cl)ccc3n2)cc1	.	-15.6%	.	9.2µM*	.	20.6µM*
